{"source": "PubChem BioAssay (NCATS)", "note": "Inconclusive results are not listed. Activity calls are given as the source filed them. The call rests on the fitted dose curve; in most records, active means well fitted curve in the direction sought with a large enough effect in the signal ratio, with a control signal flat (not every such curve was filed as active); inconclusive means small, poorly fitted or top-dose-only effect, or effect the other way, or a change in a side signal; inactive means no such curve, though single readings can be large or run the other way; the % refers to the signal ratio. On the % scale 0 is the no-effect control and ±100 the full control effect.", "data": [{"molecular_target": "Estrogen receptor (Homo sapiens) (UniProt P03372)", "sequence (P03372 whole entry, looked up)": "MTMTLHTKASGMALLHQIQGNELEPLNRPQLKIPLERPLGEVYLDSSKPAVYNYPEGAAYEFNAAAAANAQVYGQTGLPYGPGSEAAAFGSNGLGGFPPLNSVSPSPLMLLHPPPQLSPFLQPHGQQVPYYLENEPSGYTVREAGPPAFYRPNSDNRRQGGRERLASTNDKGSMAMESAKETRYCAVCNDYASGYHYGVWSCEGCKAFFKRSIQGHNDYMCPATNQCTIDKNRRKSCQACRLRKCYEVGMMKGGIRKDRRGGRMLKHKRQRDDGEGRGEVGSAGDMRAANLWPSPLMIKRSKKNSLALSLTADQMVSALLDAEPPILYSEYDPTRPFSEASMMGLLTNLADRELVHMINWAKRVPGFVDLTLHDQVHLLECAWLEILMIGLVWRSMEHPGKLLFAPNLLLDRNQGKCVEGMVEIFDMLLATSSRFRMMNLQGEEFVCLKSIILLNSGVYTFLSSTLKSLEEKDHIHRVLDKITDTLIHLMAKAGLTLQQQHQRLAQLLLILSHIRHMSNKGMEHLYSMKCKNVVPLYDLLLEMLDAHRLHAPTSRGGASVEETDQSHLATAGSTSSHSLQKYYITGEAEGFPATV", "assay": "qHTS assay for small molecule antagonists of estrogen receptor alpha signaling (AID 588513)", "conditions": "ER-alpha-UAS-bla HEK293, beta-lactamase ratio, antagonist mode; series mostly up to 76.9 µM; activity, negative = inhibition: at the top concentration", "how_it_was_run": "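Fluorescence from CCF4 substrate after 2 h at room temperature gave reporter activity; cells had been exposed to compound and 0.5nM 17-beta-estradiol for 18 h at 37 C. Hill-equation fitting yielded IC50 and maximal response.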", "values": [{"smiles": "OC[C@@H](O)[C@@H](O)[C@H](O)[C@@H](O)CO", "activity, negative = inhibition": "-4.34% (inactive)"}, {"smiles": "CC(C=CC1=C(C)CCCC1(C)C)=CC=CC(C)=CC(=O)Nc1ccc(O)cc1", "Potency": "31.6 µM [inhibitor] (active)"}, {"smiles": "Cc1cc(O)c2c(c1)C(=O)c1cccc(O)c1C2=O", "activity, negative = inhibition": "30.1% (inactive)"}]}]}
